Shown are actives, neighbours in structure and some others; about 1.6% of the full set was active somewhere.
KCNQ2 inh = KCNQ2 (rat) channel inhibition; O88943; CHO-K1 KCNQ2, FluxOR thallium flux, 20 min; stronger effect = lower value; B-score at 10 µM; hit rate 1.1% among 310,000; AID 2156;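 active = fluorescence ratio B-score at most minus 3 library SDs, with starting brightness B-score within 2 library SDs, cut at about -5.5 in these data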
KCNQ2 enhance = enhances the rat KCNQ2 potassium channel; CHO-K1 KCNQ2, FluxOR thallium flux fluorescence; stronger effect = higher value; B-score at 10 µM; hit rate 0.54% among 310,000;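 active = fluorescence ratio B-score at least 3 SD of library B-scores, with initial fluorescence B-score within 3 of them, cut at about 5.3 in these data; same plate scores as AID 2156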;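 note: B-score of peak minus minimum over baseline fluorescence ratio after K+ and Tl+ stimulus; positive B-score means potentiation of KCNQ2 with more thallium influx and brighter signal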
Kir21 conf inh = confirmation of mouse Kir2.1 potassium channel inhibitors | shares compounds with KCNQ2 enhance | Kir2.1-expressing cells, FluxOR thallium flux fluorescence; stronger effect = lower value | Tl flux remaining, % of negative control (stronger effect = lower value), % at 10 µM | hit rate 41% among 2,300;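 active = Primary-screen hit whose thallium flux fell at least 3 control SD below untreated wells in both duplicates, with normal baseline fluorescence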;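 note: 0% = blank wells without stimulus and 100% = stimulated no-compound controls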
HEK293 ctr = counter-screen for Kir2.1 inhibitors: effect in parental HEK293 cells | shares compounds with KCNQ2 enhance | FluxOR thallium flux fluorescence; 0% = unstimulated blank wells | FluxOR signal as % of negative control (100 = no effect), % at 10 µM | hit rate 19% among 2,300 | AID 2105;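 active = dye signal at least 3 control SD above or below untreated wells in both duplicates, raw fluorescence within 3, either direction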;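 note: percent is based on the flux ratio of peak minus minimum fluorescence over baseline F0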
CHO-K1 Tl ctr = parental CHO-K1 activity in KCNQ2 potentiator counter-screen. activity increase over 3SD of controls, % at 10 µM. AID 2282. hit rate 43% among 1,200. parental CHO-K1 cells, FluxOR thallium flux fluorescence; zero = vehicle mean+3SD, 100% = vehicle-minus-blank window. shares compounds with KCNQ2 enhance;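 active = signal rise of at least 3 SD above the untreated control mean, in both duplicate wells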;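 note: counter screen of KCNQ2 potentiator hits so any rise reflects channel-independent effects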
KCNQ1 pot spec = human KCNQ1 counter-target activity of KCNQ2 potentiators. shares compounds with KCNQ2 enhance. CHO KCNQ1 stable, FluxOR thallium flux fluorescence; beyond 3SD, as % of vehicle-control signal. activation over 3SD threshold, % at 10 µM. hit rate 28% among 1,200. AID 2283;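 active = fluorescence ratio rise of at least 3 SD of vehicle wells above their mean, in both replicate wells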;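 note: 0% = vehicle mean plus 3 SD and 100% = vehicle minus unstimulated blank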
Target sequence (P51787 whole entry, looked up): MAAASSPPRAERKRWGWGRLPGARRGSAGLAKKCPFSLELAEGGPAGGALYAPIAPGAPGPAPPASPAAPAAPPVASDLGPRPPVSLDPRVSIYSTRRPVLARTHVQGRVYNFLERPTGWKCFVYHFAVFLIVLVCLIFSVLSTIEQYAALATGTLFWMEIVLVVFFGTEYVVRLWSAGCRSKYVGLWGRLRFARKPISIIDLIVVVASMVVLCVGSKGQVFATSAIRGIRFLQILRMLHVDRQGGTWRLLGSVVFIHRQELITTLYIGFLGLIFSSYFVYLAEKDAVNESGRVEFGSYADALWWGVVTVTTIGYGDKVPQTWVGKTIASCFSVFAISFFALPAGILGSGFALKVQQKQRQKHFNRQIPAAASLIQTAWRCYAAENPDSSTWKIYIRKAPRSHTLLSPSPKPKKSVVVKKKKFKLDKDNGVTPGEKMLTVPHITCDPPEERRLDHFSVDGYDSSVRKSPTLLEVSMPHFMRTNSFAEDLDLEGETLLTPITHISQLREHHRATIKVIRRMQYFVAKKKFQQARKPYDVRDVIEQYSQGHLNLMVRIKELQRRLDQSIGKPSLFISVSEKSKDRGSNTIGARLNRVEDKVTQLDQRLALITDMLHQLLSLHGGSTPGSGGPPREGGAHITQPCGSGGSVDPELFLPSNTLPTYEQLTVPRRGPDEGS
KCNQ2 pot confirm = confirmation of rat KCNQ2 potassium channel potentiators. shares compounds with KCNQ2 enhance. CHO-KCNQ2 cells, FluxOR thallium flux fluorescence. potentiation, less the hit threshold, % at 10 µM. hit rate 68% among 1,200;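 active = fluorescence ratio rising 3 SD or more over the vehicle control mean in both replicates, plus primary screen hit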;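 note: peak minus minimum thallium fluorescence divided by baseline after K/Tl stimulus; 0% = vehicle mean plus 3 SD and 100% = vehicle minus unstimulated blank difference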
Kir2-1 sel = tests whether KCNQ2 potentiators also affect mouse Kir2.1; shares compounds with KCNQ2 enhance; HEK293 Kir2.1, FluxOR thallium flux fluorescence; activity over 3SD threshold, % at 10 µM; hit rate 2% among 1,200; AID 2345;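 active = fluorescence ratio rise of at least 3 SD above the vehicle-control mean, seen in both replicates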;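 note: 0% = vehicle mean plus 3 SD and 100% = vehicle minus no-stimulus blank window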
KCNQ2 W236L pot = KCNQ2 potentiators acting on retigabine-insensitive rat KCNQ2 W236L mutant; shares compounds with KCNQ2 enhance; CHO KCNQ2-W236L, automated patch clamp current; current increase over 3SD of negative controls (%), stronger effect = higher value, % at 25 µM; hit rate 10% among 940; AID 2558;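 active = current increase at least 3 SD of the untreated controls above them in both duplicate recordings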
Numbers without * were called inactive; i = inactive; nt = not tested or not shown.

SMILES | KCNQ2 inh | KCNQ2 enhance | Kir21 conf inh | HEK293 ctr | others
CCn1c(=O)[nH]c2cc(C(=O)Nc3cc(C)cc(C)c3)ccc2c1=O | i | 2.4 | nt | nt
CC(C)(C)OC(=O)N1CCC[C@H]1c1nnc(SCc2ccccc2Cl)o1 | i | nt | i | 70%*
CCN(CCNCC(O)COc1ccccc1C(C)C)c1cccc(C)c1 (configuration not stated) | i | nt | 33%* | i
Nc1ccc2c(c1)nc(Cc1ccccc1)n2CCO | i | nt | nt | nt
CN[C@@H]1CC[C@H](c2ccc(Cl)c(Cl)c2)c2ccccc21 | i | nt | 47%* | i
COC(=O)C1=C(C)N(C)C(=O)NC1c1c(O)ccc2ccccc12 (configuration not stated) | i | 0.28 | nt | nt
CC(NC(=O)N(Cc1ccccc1)Cc1ccc2c(c1)OCO2)(C(F)(F)F)C(F)(F)F | i | nt | nt | nt
CCN(CC)S(=O)(=O)c1ccc(N2CCOCC2)c(NC(=O)C2=COCCO2)c1 | i | nt | nt | nt
CN(C)C(CNC(=O)c1ccc(S(=O)(=O)Nc2cccc(C(F)(F)F)c2)cc1)c1ccco1 (configuration not stated) | i | nt | nt | nt
Clc1nnc(N/N=C/c2ccccc2)c2ccccc12 | i | 0.13 | nt | nt
Oc1c(Br)cc(Br)cc1/C=N/NC(=S)N[C@H]1CC2C=CC1C2 (some centres not stated) | i | 0.28 | nt | nt
O=C(Nn1cc(C(=O)Nc2ccccc2F)c2ccccc2c1=O)c1cnccn1 | i | nt | nt | nt
COc1ccc(N2CC(C(=O)N[C@H](C(=O)NC3CCCCC3)C(C)C)CC2=O)cc1 (some centres not stated) | i | 0.04 | nt | nt
O=C(CCNC(=O)c1ccc(Br)cc1)Nc1ccccc1N1CCCC1 | i | nt | nt | nt
CCCn1c(O)c(N=N)c2ccccc21 | i | 0.38 | nt | nt
CCN(CC)S(=O)(=O)c1ccc(Cl)c(OC)c1 | i | 1.6 | nt | nt
Cc1cc(C)c2nc(N3CCC(C(=O)NCCCN4CC(C)CC(C)C4)CC3)sc2c1 (configuration not stated) | -6.4* | -6.4 | 50%* | i
Cc1c(N2C(=O)CSC2c2ccc(F)cc2)c(=O)n(-c2ccccc2)n1C (configuration not stated) | i | 0.65 | nt | nt
CCc1cccc(C)c1NC(=O)CN1CCN(S(=O)(=O)c2ccc(C(C)(C)C)cc2)CC1 | i | 5.3* | i | i | CHO-K1 Tl ctr=63*;KCNQ1 pot spec=-9;KCNQ2 pot confirm=-19;Kir2-1 sel=-35
COc1ccc2ccccc2c1CNC(C)c1ccccc1 (configuration not stated) | i | 1.4 | nt | nt
CC1(c2ccccc2)NC(=O)N(N)C1=O (configuration not stated) | i | 0.55 | nt | nt
COc1ccc2c(c1)cc1c(=O)n(CC(=O)NCCCN3CCOCC3)nc(C)n12 | i | 0.53 | nt | nt
CCc1cccc(NC2c3ccccc3C(=O)N2c2cccnc2)c1 (configuration not stated) | i | nt | nt | nt
N#CC1(c2ccccc2)CCN(S(=O)(=O)c2ccc(OC(F)(F)F)cc2)CC1 | i | nt | nt | nt
CC(=O)Nc1ccc(NCN2C(=O)C3C4CCC(C4)C3C2=O)cc1 (configuration not stated) | i | 1.2 | nt | nt
SMILES | KCNQ2 inh | KCNQ2 enhance | Kir21 conf inh | HEK293 ctr | others
CCN(CC)CCCN(C(=O)c1ccc(OC)cc1)c1nc(-c2ccc(OC)cc2)cs1 | i | 1.3 | 78%* | i
CCOC(=O)Cn1c(COc2ccccc2OC)[n+](C)c2ccccc21 | i | 0.52 | nt | nt
OC(CNCCC(c1ccccc1)c1ccccc1)COc1ccccc1 (configuration not stated) | i | nt | 36%* | i
COc1cc(CNCCc2ccc(F)cc2)ccc1OCc1ccc(Cl)nc1 | i | nt | 32%* | i
CC(Oc1ccccc1)C(=O)Nc1nnc(S(=O)(=O)Nc2ccccc2)s1 (configuration not stated) | i | 0.46 | nt | nt
O=C(Cc1cccc(F)c1F)NC1CCCN(Cc2ccc(Cl)cc2)C1 (configuration not stated) | i | 6.2* | i | 218%* | CHO-K1 Tl ctr=116*;KCNQ1 pot spec=-15;KCNQ2 pot confirm=16*;Kir2-1 sel=-50;KCNQ2 W236L pot=i
COc1ccc(CNCCC(c2ccc(F)cc2)c2ccc(OC(C)C)cc2)cc1OC (configuration not stated) | i | nt | 44%* | i
CSc1ccc(CN(C)Cc2nc3ccccc3c(=O)[nH]2)cc1 | i | 0.45 | nt | nt
COc1ccc(Nc2cc(C)nc(NCc3ccccc3)n2)cc1 | i | nt | 64%* | i
O=S(=O)(NCc1csc(-c2cccnc2)n1)c1ccc(Br)cc1 | i | 0.45 | 72%* | i
Cc1cc(C)c(S(=O)(=O)n2nc(C)c(Br)c2C)c(C)c1 | i | 0.78 | nt | nt
CCCNC(=S)Nc1ccc(Br)cc1 | i | 2.3 | nt | nt
CC(=O)c1cccc(CN(C)CC2CCCN(CCc3ccccc3C)C2)c1 (configuration not stated) | i | 0.27 | 51%* | i
CN1CCN(c2ccccc2NC(=O)c2ccc(F)cc2)CC1 | i | 0.74 | nt | nt
CSc1ccccc1C(=O)OCC(=O)NC1CCS(=O)(=O)C1 (configuration not stated) | i | nt | nt | nt
CCn1c(=S)[nH]c2c(c1=O)C(C)(C)Cc1ccccc1-2 | i | 12* | i | 288%* | CHO-K1 Tl ctr=4.3*;KCNQ1 pot spec=-15;KCNQ2 pot confirm=28*;Kir2-1 sel=-23;KCNQ2 W236L pot=i
CN(C)S(=O)(=O)c1ccc(NC(=O)CN2CCC(Cc3ccccc3)CC2)cc1 | i | 4.3 | nt | nt
COc1cccc(C(=O)Nn2cnnc2)c1OC | i | nt | nt | nt
COc1ccc(CNCc2cccc(Oc3ccccc3)c2)cc1 | i | 2.1 | 10%* | i
CN(C1CCCCC1)S(=O)(=O)c1cc2c(cc1Cl)NC(=O)CO2 | i | 0.18 | nt | nt
CN1CCN(c2ccc(Nc3ccnc4cc(Cl)ccc34)cc2)CC1 | i | nt | 58%* | i
COc1ccc(C(C)NC(=S)NC2CCCC2)cc1OC (configuration not stated) | i | 0.16 | nt | nt
